In the OligoGym collection one finds sensor-assay potency score (higher = more potent) data, which are given here for 40 sequences.
Note: reference of the scale not given here.

The target of the first assay is PQLC1. In words: pooled miR-30 sensor sort-seq; sequence = guide strand. The settings on record: shRNA.
Turning to AACCTTGACTTCTTCATCCTTG, the sensor-assay potency score (higher = more potent) is 0.292.

Regarding TCTGCAGCTGTAAAGGAGCGGC, the sensor-assay potency score (higher = more potent) is -0.795.

For TAGTCCGAGAAGCTGCTCCACT, the sensor-assay potency score (higher = more potent) is -0.969.

As for TTCTTCATCCTTGCTATCTGCA, the sensor-assay potency score (higher = more potent) was -0.201.

Consider AAGTCCAGGAAGGACCGCCTGG, for which the sensor-assay potency score (higher = more potent) was -1.26.

In turn, TGCACGTAGTCCGAGAAGCTGC gave a sensor-assay potency score (higher = more potent) of -1.19.

With TTGACTTCTTCATCCTTGCTAT, the sensor-assay potency score (higher = more potent) was found to be 0.0479.

Take TAGGTGGAGAAGCCGTCGGCGT: the sensor-assay potency score (higher = more potent) is -1.4.

TTGAGCTCGTTGGCCACACGGA gave a sensor-assay potency score (higher = more potent) of -0.78.

With TTGATGCTCATGCCCTCCGTGG, the sensor-assay potency score (higher = more potent) was -1.49.

Sequence TCGAAGTCCAGGAAGGACCGCC had a sensor-assay potency score (higher = more potent) of -0.0699.

A further assay concerns the target PRADC1. The assay is described as above. The conditions noted are these: shRNA.
TAGCATGAGACACCCTTGGGGG registered a sensor-assay potency score (higher = more potent) of -0.696.

For TTGTGTGAAAGATACCACCAAA, the sensor-assay potency score (higher = more potent) is -1.24.

Sequence ATGCTGGTGACATTGACTGGGA came in with a sensor-assay potency score (higher = more potent) of -1.

Turning to TCATGTAGCCGTCTCGGCCGAG, the sensor-assay potency score (higher = more potent) is -1.06.

As to TAAACCACTCCAACAACTGCTG, the sensor-assay potency score (higher = more potent) was 0.158.

In the case of TCTTGTAGCATGAGACACCCTT, the sensor-assay potency score (higher = more potent) is -0.0908.

Take TGGATGAAGAAACCGTTGCTGA: the sensor-assay potency score (higher = more potent) is -1.26.

Sequence TTTGTTTCGGGTTCTAGCCAGA registered a sensor-assay potency score (higher = more potent) of -0.698.

ATCATCTCCACGTAGAAGCTGT came in with a sensor-assay potency score (higher = more potent) of -0.485.

Sequence TTTTGTTTCGGGTTCTAGCCAG registered a sensor-assay potency score (higher = more potent) of -0.533.

In the case of TGAATCTGCTCATACCTTGTGT, the sensor-assay potency score (higher = more potent) was -0.084.

Consider AAAGATACCACCAAAGTCCTTG, for which the sensor-assay potency score (higher = more potent) was 0.163.

A further assay deals with PRAMEF6. The description is as above. The conditions noted are these: shRNA.
TACAGCTCCACGCATAAGTTTT: the sensor-assay potency score (higher = more potent) is -1.43.

TTGGGTAAGCAGTGCATCCAGC came in with a sensor-assay potency score (higher = more potent) of -0.474.

As to TTGGACAGTCCTGCACTGGTGT, the sensor-assay potency score (higher = more potent) is -0.525.

For TATTGTGAGGACCTTTAACGAG, the sensor-assay potency score (higher = more potent) was -1.02.

Take TCAGCATCATAACTCTCCCGGG: the sensor-assay potency score (higher = more potent) was -0.662.

For TTAGTTATTGTGAGGACCTTTA, the sensor-assay potency score (higher = more potent) is -0.654.

In turn, TTTTGGAGGCAGCACAGCTTGA came in with a sensor-assay potency score (higher = more potent) of -1.46.

With ATCAGCATCATAACTCTCCCGG, the sensor-assay potency score (higher = more potent) is -0.511.

As to TTGGAGGCAGCACAGCTTGAGG, the sensor-assay potency score (higher = more potent) was -1.39.

The next assay concerns the target PRB2. The assay is described as above. The conditions noted are these: shRNA.
Sequence TTTGGGACTTGTTGTCTCCTTG gave a sensor-assay potency score (higher = more potent) of -0.1.

Regarding TCGAGAACTTCGGGACTTGTTG, the sensor-assay potency score (higher = more potent) is -0.988.

On to TTCGGGACTTGCTGCCTCCTTG, for which the sensor-assay potency score (higher = more potent) is -0.944.

For TCGGGACTTGTTGTCTCCTTGT, the sensor-assay potency score (higher = more potent) was -0.96.

Sequence TTGAGGCTGGTTGCCTCCTTGT showed a sensor-assay potency score (higher = more potent) of -1.75.

For the sequence ACTTGTTGTCTCCTTGTGGGGG, the sensor-assay potency score (higher = more potent) is -0.828.

For TGGCTTTCCTGCTATTAGGGAG, the sensor-assay potency score (higher = more potent) was -0.778.

In the case of TTGTTGTCTCCTTGTGGGGGTG, the sensor-assay potency score (higher = more potent) is -1.06.
